# Experimental data taken from PubChem BioAssay (EPA / NIEHS).
# “And” between values parts separate entries of the source, which are not always exact repeats. Identical values can stand only once. The source holds several records for some structures; these can differ, active in one and inactive in another. The source made the active and inactive calls. Rule for the calls: active = hit-call score of the fitted dose curve at least 0.9, where 1 is the maximum; inactive = score below 0.9.
# How the values were obtained:
# [1] = ATG_GLI_CIS: Attagene CIS-FACTORIAL HepG2 Assay for human Zinc Finger Protein GLI1 (AID 2282945); settings: HepG2, Attagene cis-factorial reporter mRNA, GLI element; actives raise or lower the signal
# In short: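 Transiently transfected HepG2 cells report endogenous transcription factor activity via cis-element-driven reporter units. After 24 h compound exposure, reporter mRNA was measured by RT-PCR with capillary electrophoresis; bidirectional fitting against DMSO baseline.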
# [2] = molecular target: Bile acid receptor (Homo sapiens) (UniProt Q96RI1); test: ATG_IR1_CIS: Attagene CIS-FACTORIAL HepG2 Assay for human Nuclear Receptor Subfamily 1 Group H Member 4 (NR1H4), IR1 submotif (AID 2282946); settings: IR1 reporter transcription, actives raise or lower the signal
# In short: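 HepG2 cells transiently transfected with multiple cis-promoter-driven reporter units to measure endogenous transcription factor activity; 24 h exposure. Reporter mRNA read by RT-PCR, FAM labelling, HpaI digestion and capillary electrophoresis. Bidirectional fit versus DMSO.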
# [3] = ATG_GRE_CIS: Attagene CIS-FACTORIAL HepG2 Assay for human Glucocorticoid Response Elements (GRE) (AID 2282947); settings: HepG2 GRE cis-reporter, Attagene multiplex mRNA; actives raise or lower the signal
# In short: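 Transiently transfected HepG2 cells carrying GRE cis-reporter units (endogenous TF activity) dosed 24 h; reporter mRNA quantified by RT-PCR, 6-FAM labelling, HpaI digestion and capillary electrophoresis. Bidirectional fit versus DMSO baseline.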
# [4] = ATG_ISRE_CIS: Attagene CIS-FACTORIAL HepG2 Assay for human Interferon Regulatory Factor 1 (IRF1) binding to an Interferon-Stimulated Response Element (ISRE) (AID 2282948); settings: HepG2 ISRE cis-reporter (Attagene), mRNA transcription readout; actives raise or lower the signal
# In short: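 Quantitation relies on labelled RT-PCR fragments separated by capillary electrophoresis. Human HepG2 cells bearing cis-promoter reporter constructs were treated 24 h; DMSO served as baseline for bidirectional fitting.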
# [5] = ATG_M_32_CIS: Attagene CIS-FACTORIAL HepG2 Assay for M32 Transcription Factor (Internal Marker) (AID 2282949); settings: HepG2 Attagene cis-factorial M32 reporter, mRNA; actives raise or lower the signal;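 note: background control marker of the multiplexed CIS panel rather than a real target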
# In short: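 Fluorescent capillary electrophoresis peaks of HpaI-digested, FAM-labelled RT-PCR reporter products give the signal. Source: transiently transfected human liver HepG2 cells, 24 h after chemical dosing; bidirectional fitting against DMSO.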
# [6] = ATG_M_06_CIS: Attagene CIS-FACTORIAL HepG2 Assay for M06 Transcription Factor (Internal Marker) (AID 2282950); settings: HepG2 Attagene CIS-FACTORIAL M06 internal marker reporter; actives raise or lower the signal
# In short: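 Cells (HepG2, transiently carrying cis-driven reporter units) receive chemical for 24 h before RNA isolation. Reporter cDNA is PCR-amplified, FAM-labelled by primer extension, HpaI-digested and sized on a capillary analyser.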
# [7] = molecular target: Hypoxia-inducible factor 1-alpha (Homo sapiens) (UniProt Q16665); test: ATG_HIF1a_CIS: Attagene CIS-FACTORIAL HepG2 Assay for human Hypoxia Inducible Factor 1 (HIF1A) (AID 2282951); settings: HepG2 Attagene cis-factorial HIF1a reporter transcription; actives raise or lower the signal
# In short: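 Dosed 24 h, transfected HepG2 cells yielded total RNA whose reporter transcripts were RT-PCR-amplified and sized by capillary electrophoresis using fluorescent labelling; DMSO defined baseline, with gain and loss of signal both fitted.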
# [8] = molecular target: Hepatocyte nuclear factor 6 (Homo sapiens) (UniProt Q9UBC0); test: ATG_HNF6_CIS: Attagene CIS-FACTORIAL HepG2 Assay for human Hepatocyte Nuclear Factor 6 (HNF6) (AID 2282952); settings: HepG2 Attagene cis-factorial HNF6 reporter transcription; actives raise or lower the signal
# In short: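 HepG2, transient MRTU transfection (cis promoters); 24 h chemical exposure; total RNA → oligo(dT) RT → PCR → 6-FAM labelling → HpaI cut → CE; bidirectional fit vs DMSO.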
# [9] = molecular target: Heat shock factor protein 1 (Homo sapiens) (UniProt Q00613); test: ATG_HSE_CIS: Attagene CIS-FACTORIAL HepG2 Assay for human Heat Shock Transcription Factor 1 (HSE) (AID 2282953); settings: HepG2 HSE cis-reporter, Attagene RNA transcription; actives raise or lower the signal
# In short: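 Liver-derived HepG2 cells carry transiently introduced multiple reporter units governed by cis promoters. Reporter RNA measured 24 h post-dose through reverse transcription, PCR amplification, fluorescent labelling and capillary electrophoresis, normalised to DMSO.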
# [10] = ATG_MRE_CIS: Attagene CIS-FACTORIAL HepG2 Assay for human Metal Responsive Element (MRE) (AID 2282954); settings: HepG2 MRE cis-reporter transcription, Attagene multiplex; actives raise or lower the signal
# In short: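 HepG2 cells transiently transfected with cis-element-driven reporter units; mRNA measured 24 h after dosing. Reporter transcripts quantified by RT-PCR, FAM labelling, HpaI digestion and capillary electrophoresis; bidirectional fit versus DMSO.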
# [11] = ATG_PBREM_CIS: Attagene CIS-FACTORIAL HepG2 Assay for human Phenobarbital-responsive Enhancer Module (PBREM) (AID 2282955); settings: HepG2 PBREM cis-reporter, Attagene multiplexed transcription; actives raise or lower the signal
# In short: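 Transfected liver-derived HepG2 cells exposed 24 h; PBREM reporter transcript quantified via RT-PCR and capillary electrophoresis, with activity in either direction referenced to DMSO.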
# [12] = molecular target: Paired box protein Pax-6 (Homo sapiens) (UniProt P26367); test: ATG_Pax6_CIS: Attagene CIS-FACTORIAL HepG2 Assay for human Paired Box 6 (PAX6) (AID 2282956); settings: HepG2 CIS-FACTORIAL PAX6 reporter transcription, RNA readout; actives raise or lower the signal
# In short: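 After twenty-four hours of chemical exposure, transfected HepG2 cells are harvested for RNA. Cis-promoter reporter transcripts are amplified, fluorescently labelled and sized by capillary electrophoresis, with gain and loss of signal scored against DMSO.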
# [13] = ATG_PXRE_CIS: Attagene CIS-FACTORIAL HepG2 Assay for human Pregnane X Receptor Element (PXRE) (AID 2282957); settings: HepG2 Attagene CIS-FACTORIAL PXRE reporter, mRNA; actives raise or lower the signal
# In short: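 Transfect HepG2 with MRTUs (cis promoter elements); dose chemical, incubate 24 h; isolate RNA, RT with oligo(dT), PCR, 6-FAM label, HpaI cut, CE. Gain/loss fit vs DMSO.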
# [14] = molecular target: Transcription factor Sp1 (Homo sapiens) (UniProt P08047); test: ATG_Sp1_CIS: Attagene CIS-FACTORIAL HepG2 Assay for human Specificity Protein 1 (Sp1) (AID 2282961); settings: HepG2 Sp1 cis-reporter transcription, actives raise or lower the signal
# In short: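 Endpoint reflects endogenous Sp1 transcriptional activity, not an exogenous fusion protein: HepG2 cells with transfected cis-regulated reporters, 24 h dosing, RT-PCR/capillary electrophoresis mRNA read-out, DMSO-normalised bidirectional fit.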
# [15] = molecular target: Signal transducer and activator of transcription 3 (Homo sapiens) (UniProt P40763); test: ATG_STAT3_CIS: Attagene CIS-FACTORIAL HepG2 Assay for human Signal Transducer and Activator of Transcription 3 (STAT3) (AID 2282963); settings: HepG2, Attagene cis-factorial STAT3 reporter transcription; actives raise or lower the signal
# In short: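 HepG2 cells transiently transfected with multiple cis-element-driven reporter units report endogenous transcription factor activity. After 24 h compound exposure, reporter mRNA is measured by RT-PCR, 6-FAM labelling, HpaI digestion and capillary electrophoresis. Fitted bidirectionally versus DMSO.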
# [16] = ATG_TA_CIS: Attagene CIS-FACTORIAL HepG2 Assay for human TA Basal Promoter (AID 2282964); settings: HepG2 Attagene CIS-factorial TA basal promoter reporter; actives raise or lower the signal
# In short: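 Background internal-marker endpoint from a 52-component HepG2 cis-reporter panel. Cells treated 24 h; reporter transcripts quantified via RT-PCR and CE fluorescence against DMSO baseline.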
# [17] = ATG_PPRE_CIS: Attagene CIS-FACTORIAL HepG2 Assay for human Peroxisome Proliferator-activated Response Element (PPRE) (AID 2282958); settings: HepG2 PPRE cis-element reporter, Attagene transcription factor profiling; actives raise or lower the signal
# In short: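 Measured endpoint: PPRE-controlled reporter mRNA, detected by RT-PCR and capillary electrophoresis fluorescence, from transiently transfected HepG2 cells 24 h after dosing. Curves fitted in both directions using DMSO baseline.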
# [18] = ATG_RORE_CIS: Attagene CIS-FACTORIAL HepG2 Assay for human RAR-related Orphan Receptor Element (RORE) (AID 2282959); settings: HepG2 Attagene cis-factorial RORE reporter, mRNA; actives raise or lower the signal
# In short: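 Transiently transfected HepG2 reporter cells were treated 24 h. Reporter transcripts were detected by RT-PCR and capillary electrophoresis, with bidirectional fitting against DMSO.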
# [19] = ATG_Sox_CIS: Attagene CIS-FACTORIAL HepG2 Assay for human SRY-box transcription factor (SOX) (AID 2282960); settings: HepG2 Attagene cis-factorial SOX reporter, mRNA; actives raise or lower the signal
# In short: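 Gain- or loss-of-signal endpoint, fitted bidirectionally with DMSO as negative control. Based on reporter mRNA from transfected HepG2 cells harvested 24 h post-treatment and quantified via RT-PCR and capillary electrophoresis.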
# [20] = ATG_SREBP_CIS: Attagene CIS-FACTORIAL HepG2 Assay for human Sterol Regulatory Element Binding (SREBP) (AID 2282962); settings: HepG2 Attagene cis-factorial SREBP reporter, mRNA; actives raise or lower the signal
# In short: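 Twenty-four hours after chemical dosing of transfected HepG2 cultures, reporter RNA was converted to cDNA, amplified, end-labelled with 6-FAM and resolved by capillary electrophoresis. Responses were fitted relative to DMSO.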
# Sequence of Transcription factor Sp1 (Homo sapiens) (P08047 whole entry, looked up, the tested form may be a part): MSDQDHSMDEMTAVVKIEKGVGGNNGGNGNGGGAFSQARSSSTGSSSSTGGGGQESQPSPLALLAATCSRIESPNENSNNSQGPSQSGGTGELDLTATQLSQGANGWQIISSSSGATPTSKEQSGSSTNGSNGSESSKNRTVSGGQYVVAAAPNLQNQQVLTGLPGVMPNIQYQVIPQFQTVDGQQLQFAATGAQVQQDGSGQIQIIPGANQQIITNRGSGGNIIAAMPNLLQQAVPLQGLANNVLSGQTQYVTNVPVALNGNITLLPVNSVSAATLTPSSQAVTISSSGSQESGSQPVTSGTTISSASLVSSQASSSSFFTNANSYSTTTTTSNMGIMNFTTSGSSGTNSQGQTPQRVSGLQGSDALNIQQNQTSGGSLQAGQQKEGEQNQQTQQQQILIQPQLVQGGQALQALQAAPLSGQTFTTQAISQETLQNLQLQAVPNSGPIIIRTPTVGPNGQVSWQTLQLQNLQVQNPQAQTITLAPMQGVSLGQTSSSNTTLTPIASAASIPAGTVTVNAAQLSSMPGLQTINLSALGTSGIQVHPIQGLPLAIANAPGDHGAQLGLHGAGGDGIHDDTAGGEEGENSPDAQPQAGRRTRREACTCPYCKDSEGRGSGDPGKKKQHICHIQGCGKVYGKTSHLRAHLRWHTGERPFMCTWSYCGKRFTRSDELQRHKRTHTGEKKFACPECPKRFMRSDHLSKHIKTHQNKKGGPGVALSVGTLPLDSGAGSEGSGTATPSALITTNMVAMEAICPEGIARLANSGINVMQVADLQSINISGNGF
# Sequence of Hepatocyte nuclear factor 6 (Homo sapiens) (Q9UBC0 whole entry, looked up): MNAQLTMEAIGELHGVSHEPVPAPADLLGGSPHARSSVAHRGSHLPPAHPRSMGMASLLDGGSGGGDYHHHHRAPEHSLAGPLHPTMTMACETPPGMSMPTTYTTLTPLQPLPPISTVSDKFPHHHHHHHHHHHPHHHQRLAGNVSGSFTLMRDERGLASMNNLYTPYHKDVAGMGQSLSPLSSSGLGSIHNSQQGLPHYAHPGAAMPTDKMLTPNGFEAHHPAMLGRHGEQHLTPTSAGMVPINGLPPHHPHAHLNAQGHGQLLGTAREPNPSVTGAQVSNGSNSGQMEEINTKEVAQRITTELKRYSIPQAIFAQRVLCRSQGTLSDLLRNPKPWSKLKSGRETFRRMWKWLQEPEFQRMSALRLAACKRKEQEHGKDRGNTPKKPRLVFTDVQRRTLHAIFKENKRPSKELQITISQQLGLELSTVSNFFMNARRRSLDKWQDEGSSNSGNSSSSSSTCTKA
# Sequence of Signal transducer and activator of transcription 3 (Homo sapiens) (P40763 whole entry, looked up): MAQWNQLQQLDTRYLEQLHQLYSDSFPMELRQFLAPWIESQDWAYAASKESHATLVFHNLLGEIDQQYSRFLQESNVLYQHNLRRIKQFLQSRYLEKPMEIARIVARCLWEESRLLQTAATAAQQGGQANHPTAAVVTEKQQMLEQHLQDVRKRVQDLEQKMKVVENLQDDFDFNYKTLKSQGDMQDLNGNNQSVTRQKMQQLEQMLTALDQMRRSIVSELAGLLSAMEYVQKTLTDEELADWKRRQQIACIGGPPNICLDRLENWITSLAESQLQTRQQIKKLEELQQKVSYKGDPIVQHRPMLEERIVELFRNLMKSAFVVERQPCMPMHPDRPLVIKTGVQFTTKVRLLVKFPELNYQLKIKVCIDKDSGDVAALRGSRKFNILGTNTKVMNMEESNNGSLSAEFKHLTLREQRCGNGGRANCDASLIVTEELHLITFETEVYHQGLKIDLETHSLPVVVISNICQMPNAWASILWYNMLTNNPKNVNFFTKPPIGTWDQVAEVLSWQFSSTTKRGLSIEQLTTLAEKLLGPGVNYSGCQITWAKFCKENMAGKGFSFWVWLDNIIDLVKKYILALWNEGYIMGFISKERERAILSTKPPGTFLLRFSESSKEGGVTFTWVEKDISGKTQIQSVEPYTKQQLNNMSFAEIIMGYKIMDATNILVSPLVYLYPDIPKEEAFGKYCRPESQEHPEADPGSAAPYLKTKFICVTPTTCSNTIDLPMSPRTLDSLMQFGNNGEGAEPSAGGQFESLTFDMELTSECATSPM
# Sequence of Paired box protein Pax-6 (Homo sapiens) (P26367 whole entry, looked up): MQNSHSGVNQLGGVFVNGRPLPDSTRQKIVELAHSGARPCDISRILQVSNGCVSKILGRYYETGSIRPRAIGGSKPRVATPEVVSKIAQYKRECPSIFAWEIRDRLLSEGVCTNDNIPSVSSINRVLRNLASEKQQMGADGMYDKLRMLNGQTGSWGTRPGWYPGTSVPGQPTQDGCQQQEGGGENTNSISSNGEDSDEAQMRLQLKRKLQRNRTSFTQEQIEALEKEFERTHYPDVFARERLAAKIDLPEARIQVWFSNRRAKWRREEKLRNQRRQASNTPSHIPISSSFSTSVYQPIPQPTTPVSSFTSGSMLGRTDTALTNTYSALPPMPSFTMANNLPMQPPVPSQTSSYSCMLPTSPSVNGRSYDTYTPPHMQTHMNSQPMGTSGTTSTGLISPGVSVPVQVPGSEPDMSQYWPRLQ
# Sequence of Heat shock factor protein 1 (Homo sapiens) (Q00613 whole entry, looked up): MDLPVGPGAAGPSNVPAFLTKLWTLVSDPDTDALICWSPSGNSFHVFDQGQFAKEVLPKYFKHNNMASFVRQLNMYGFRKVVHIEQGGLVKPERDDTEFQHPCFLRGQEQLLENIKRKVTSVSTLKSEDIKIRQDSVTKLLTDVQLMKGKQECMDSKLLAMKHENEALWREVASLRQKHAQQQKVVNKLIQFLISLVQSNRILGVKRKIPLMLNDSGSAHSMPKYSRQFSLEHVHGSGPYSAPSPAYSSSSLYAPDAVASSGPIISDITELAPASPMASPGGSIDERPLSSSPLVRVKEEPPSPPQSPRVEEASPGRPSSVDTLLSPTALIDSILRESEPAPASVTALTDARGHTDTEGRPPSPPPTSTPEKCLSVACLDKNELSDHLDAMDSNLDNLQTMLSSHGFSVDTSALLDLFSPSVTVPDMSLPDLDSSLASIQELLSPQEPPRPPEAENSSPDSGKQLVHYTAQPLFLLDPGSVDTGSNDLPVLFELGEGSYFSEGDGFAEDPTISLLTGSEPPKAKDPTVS
# Sequence of Bile acid receptor (Homo sapiens) (Q96RI1 whole entry, looked up): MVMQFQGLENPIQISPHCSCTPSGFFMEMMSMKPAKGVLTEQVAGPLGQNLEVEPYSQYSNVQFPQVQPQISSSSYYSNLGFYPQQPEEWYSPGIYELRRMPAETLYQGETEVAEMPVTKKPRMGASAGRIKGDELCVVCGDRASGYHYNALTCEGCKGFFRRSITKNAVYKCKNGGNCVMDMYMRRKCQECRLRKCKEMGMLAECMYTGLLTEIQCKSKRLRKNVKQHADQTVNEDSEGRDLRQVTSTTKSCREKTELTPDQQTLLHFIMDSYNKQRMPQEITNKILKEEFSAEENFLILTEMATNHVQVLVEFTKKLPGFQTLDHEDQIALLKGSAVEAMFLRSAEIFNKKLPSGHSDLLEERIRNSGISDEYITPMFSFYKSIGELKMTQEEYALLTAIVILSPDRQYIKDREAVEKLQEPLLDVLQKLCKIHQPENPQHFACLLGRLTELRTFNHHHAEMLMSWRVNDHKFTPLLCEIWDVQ
# Sequence of Hypoxia-inducible factor 1-alpha (Homo sapiens) (Q16665 whole entry, looked up): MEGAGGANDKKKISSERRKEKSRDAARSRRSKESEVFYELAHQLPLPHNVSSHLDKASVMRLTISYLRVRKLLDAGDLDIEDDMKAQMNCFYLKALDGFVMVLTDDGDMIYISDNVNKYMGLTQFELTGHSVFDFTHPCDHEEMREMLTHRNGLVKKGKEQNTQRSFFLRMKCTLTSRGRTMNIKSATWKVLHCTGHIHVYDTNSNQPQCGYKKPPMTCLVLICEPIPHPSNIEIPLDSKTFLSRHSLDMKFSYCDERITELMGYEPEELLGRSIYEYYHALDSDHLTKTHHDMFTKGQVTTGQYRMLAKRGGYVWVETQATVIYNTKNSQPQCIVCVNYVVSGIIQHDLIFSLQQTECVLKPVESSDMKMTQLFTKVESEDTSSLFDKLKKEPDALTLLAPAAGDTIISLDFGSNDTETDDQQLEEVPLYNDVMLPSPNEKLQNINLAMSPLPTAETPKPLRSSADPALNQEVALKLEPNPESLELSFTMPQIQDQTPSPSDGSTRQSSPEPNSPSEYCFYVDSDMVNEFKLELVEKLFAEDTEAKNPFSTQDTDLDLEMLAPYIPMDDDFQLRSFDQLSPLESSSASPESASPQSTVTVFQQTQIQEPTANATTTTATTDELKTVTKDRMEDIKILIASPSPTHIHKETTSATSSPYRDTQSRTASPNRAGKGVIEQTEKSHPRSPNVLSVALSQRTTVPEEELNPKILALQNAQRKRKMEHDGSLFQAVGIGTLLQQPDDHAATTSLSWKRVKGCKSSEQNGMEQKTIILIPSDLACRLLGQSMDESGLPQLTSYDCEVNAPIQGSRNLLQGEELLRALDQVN
compound,measurement,setting,value
C=CC(C)(CCC=C(C)C)OC(=O)CC (centres undefined),outcome,[1],inactive
same,outcome,[2],inactive
same,outcome,[3],inactive
same,outcome,[4],inactive
same,outcome,[5],inactive
same,outcome,[6],inactive
same,outcome,[7],inactive
same,outcome,[8],inactive
same,outcome,[9],inactive
same,outcome,[10],inactive
same,outcome,[11],inactive
same,outcome,[12],inactive
same,AC50,[13],31 µM (active)
same,outcome,[14],inactive
same,outcome,[15],inactive
same,outcome,[16],inactive
O=C(c1ccc(OCCN2CCCCC2)cc1)c1c(-c2ccc(O)cc2)sc2cc(O)ccc12,AC50,[1],11.1 µM (active) and 15.2 µM (active)
same,outcome,[1],inactive
same,AC50,[3],20.2 µM (active)
same,outcome,[3],inactive
same,AC50,[4],11.1 µM (active) and 17 µM (active) and 14.8 µM (active)
same,outcome,[4],inactive
same,outcome,[5],inactive
same,outcome,[6],inactive
same,AC50,[8],11.1 µM (active) and 21.4 µM (active)
same,outcome,[8],inactive
same,AC50,[9],17.2 µM (active) and 17.7 µM (active) and 19.8 µM (active)
same,outcome,[9],inactive
same,AC50,[10],15.8 µM (active) [middle of 4 runs]
same,outcome,[10],inactive
same,outcome,[11],inactive
same,AC50,[12],11.1 µM (active) [middle of 4 runs]
same,outcome,[12],inactive
same,AC50,[13],2.79 µM (active) [middle of 4 runs]
same,outcome,[13],inactive
same,outcome,[17],inactive
same,AC50,[18],11.1 µM (active) and 15.6 µM (active)
same,outcome,[18],inactive
same,AC50,[19],13 µM (active) and 18 µM (active)
same,outcome,[19],inactive
same,AC50,[14],11.1 µM (active) and 16.7 µM (active)
same,outcome,[14],inactive
same,outcome,[15],inactive
same,AC50,[16],19.3 µM (active) and 8.31 µM (active)
same,outcome,[16],inactive
CCC(C)(CCCC(C)C)OC(C)=O (centres undefined),outcome,[1],inactive
same,outcome,[2],inactive
same,outcome,[3],inactive
same,outcome,[4],inactive
same,outcome,[5],inactive
same,outcome,[6],inactive
same,outcome,[7],inactive
same,outcome,[8],inactive
same,outcome,[9],inactive
same,outcome,[10],inactive
same,outcome,[11],inactive
same,outcome,[12],inactive
same,outcome,[13],inactive
same,outcome,[17],inactive
same,outcome,[18],inactive
same,outcome,[14],inactive
same,outcome,[20],inactive
same,outcome,[15],inactive
same,outcome,[16],inactive
